Reference: PubChem BioAssay (Tox21)
Inconclusive results are not listed. Activity calls are given as the source filed them. Calls follow the shape of the dose curve; as a rule, active = well fitted curve in the direction sought with a large enough effect in the repeat runs; inconclusive = weak or mixed curves; inactive = no such curve, though single readings can be large; an effect the other way counts as inactive or inconclusive.

Experiments:
[1] = qHTS RealTime-Glo MT Cell Viability Assay in HEK293 cells - 40 hour (AID 1224874); details: RealTime-Glo luminescence; max response: active compounds read low; also: nearly all actives have a fitted effect of over 50% in size; also: potency is read from the fitted curve at half-maximal effect
Outline: (§1)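 Tox21 screen in HEK293 using RealTime-Glo MT chemistry, with cells and reagent co-dispensed. Luminescence proportional to viable cell number was captured at intervals during 40 h compound exposure at 37 C.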

[2] = A CellTox Green Cytotoxicity Assay to monitor cytotoxicity in HepG2 cells - 16 hour (AID 1224876); also: nearly all actives have a fitted effect of over 45% in size; also: potency is read from the fitted curve at half-maximal effect
Outline: (§2)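 Nonlytic assay: viable cells exclude the dye, so fluorescence scales with cell death. HepG2 at 600 cells/well, compounds added after 5 h, signal read across 40 h.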

[3] = A CellTox Green Cytotoxicity Assay to monitor cytotoxicity in HepG2 cells - 24 hour (AID 1224878); also: nearly all actives have a fitted effect of over 45% in size; also: potency is read from the fitted curve at half-maximal effect
Outline: as §2

[4] = A CellTox Green Cytotoxicity Assay to monitor cytotoxicity in HepG2 cells - 40 hour (AID 1224879); also: nearly all actives have a fitted effect of over 40% in size; also: potency is read from the fitted curve at half-maximal effect
Outline: as §2

[5] = qHTS RealTime-Glo MT Cell Viability Assay in HEK293 cells - 0 hour (AID 1224880); also: top concentration of the series differs between compounds; nearly all actives have a fitted effect of over 45% in size
Outline: as §1

[6] = A CellTox Green Cytotoxicity Assay to monitor cytotoxicity in HepG2 cells - 0 hour (AID 1224882); also: nearly all actives have a fitted effect of over 35% in size
Outline: as §2

[7] = A CellTox Green Cytotoxicity Assay to monitor cytotoxicity in HepG2 cells - 32 hour (AID 1224883); also: nearly all actives have a fitted effect of over 50% in size; also: potency is read from the fitted curve at half-maximal effect
Outline: as §2

[8] = A CellTox Green Cytotoxicity Assay to monitor cytotoxicity in HEK293 cells - 8 hour (AID 1224884); also: nearly all actives have a fitted effect of over 35% in size
Outline: (§3)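 Seeding of HEK293 cells together with cytotoxicity dye preceded a 5 h incubation at 37 C/5% CO2. Test compounds in DMSO were then added and fluorescence monitored across 40 h.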

[9] = qHTS RealTime-Glo MT Cell Viability Assay in HEK293 cells - 24 hour (AID 1224886); also: nearly all actives have a fitted effect of over 50% in size; also: potency is read from the fitted curve at half-maximal effect
Outline: (§4)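 Nonlytic real-time viability readout: viable cells convert prosubstrate to NanoLuc substrate, giving luminescence proportional to live cell number. HEK293, 600 cells/well, compound added after 5 h, continuous culture at 37 C.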

[10] = A CellTox Green Cytotoxicity Assay to monitor cytotoxicity in HEK293 cells - 16 hour (AID 1224888); also: nearly all actives have a fitted effect of over 35% in size; also: potency is read from the fitted curve at half-maximal effect
Outline: as §3

[11] = qHTS RealTime-Glo MT Cell Viability Assay in HepG2 cells - 0 hour (AID 1224889); also: nearly all actives have a fitted effect of over 50% in size
Outline: (§5)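 Luminescence read-out: viable HepG2 cells reduce a prosubstrate to a NanoLuc substrate, giving a signal proportional to live cell number. Reads taken at 0, 8, 16, 24, 32 and 40 h of compound exposure at 37 C.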

[12] = A CellTox Green Cytotoxicity Assay to monitor cytotoxicity in HepG2 cells - 8 hour (AID 1224890); also: nearly all actives have a fitted effect of over 45% in size
Outline: as §2

[13] = qHTS RealTime-Glo MT Cell Viability Assay in HepG2 cells - 8 hour (AID 1224873); also: nearly all actives have a fitted effect of over 55% in size
Outline: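 HepG2 cells mixed with RealTime-Glo MT reagents (NanoLuc plus cell-permeant prosubstrate) were seeded at 600 cells/well, incubated 5 h at 37 C/5% CO2, then pinned with compounds in DMSO; nonlytic luminescence tracked viability during 40 h treatment.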

[14] = qHTS RealTime-Glo MT Cell Viability Assay in HepG2 cells - 16 hour (AID 1224885); also: nearly all actives have a fitted effect of over 50% in size; also: potency is read from the fitted curve at half-maximal effect
Outline: as §5

[15] = qHTS RealTime-Glo MT Cell Viability Assay in HEK293 cells - 16 hour (AID 1224872); also: nearly all actives have a fitted effect of over 50% in size; also: potency is read from the fitted curve at half-maximal effect
Outline: as §4

[16] = qHTS RealTime-Glo MT Cell Viability Assay in HepG2 cells - 32 hour (AID 1224877); also: nearly all actives have a fitted effect of over 55% in size; also: potency is read from the fitted curve at half-maximal effect
Outline: as §5

[17] = A CellTox Green Cytotoxicity Assay to monitor cytotoxicity in HEK293 cells - 32 hour (AID 1224881); also: nearly all actives have a fitted effect of over 40% in size; also: potency is read from the fitted curve at half-maximal effect
Outline: as §3

[18] = qHTS RealTime-Glo MT Cell Viability Assay in HEK293 cells - 8 hour (AID 1224887); also: nearly all actives have a fitted effect of over 50% in size; also: potency is read from the fitted curve at half-maximal effect
Outline: as §1

[19] = A CellTox Green Cytotoxicity Assay to monitor cytotoxicity in HEK293 cells - 24 hour (AID 1224875); also: nearly all actives have a fitted effect of over 45% in size; also: potency is read from the fitted curve at half-maximal effect
Outline: as §3
% is scaled to controls: 0 for no effect and ±100 for the full control effect.

COc1ccc(-c2ccccc2)cc1NNC(=O)OC(C)C
active: Potency [1] 51 µM | Potency [9] 51 µM
inactive: Potency [2] | Potency [3] | Potency [4] | Potency [5] | Potency [6] | Potency [7] | Potency [8] | Potency [10] | Potency [11] | Potency [12]

CNP(=O)(OC)Oc1ccc(C(C)(C)C)cc1Cl (configuration not stated)
inactive: Potency [13] | Potency [5] | Potency [6] | Potency [8] | Potency [14] | Potency [10] | Potency [11] | Potency [12]
active: Potency [4] 54.9 µM

CCC(C)(NC(=O)c1cc(Cl)c(C)c(Cl)c1)C(=O)CCl (configuration not stated)
active: Potency [15] 27.7 µM | Potency [1] 13.9 µM | Potency [16] 49.3 µM | Potency [4] 49.3 µM | Potency [17] 43.9 µM | Potency [7] 49.3 µM | Potency [14] 49.3 µM | Potency [9] 24.7 µM | Potency [18] 27.7 µM
inactive: Potency [5] | Potency [6] | Potency [10] | Potency [11] | Potency [12]

CC1(C)CCC(Cc2ccc(Cl)cc2)C1(O)Cn1cncn1 (configuration not stated)
inactive: Potency [19] | Potency [16] | Potency [5] | Potency [17] | Potency [6] | Potency [10] | Potency [11]
active: Potency [15] 24.5 µM | Potency [1] 24.5 µM | Potency [2] 54.9 µM | Potency [4] 54.9 µM | Potency [7] 54.9 µM | Potency [9] 24.5 µM

S=C=NCc1ccccc1
inactive: Potency [13] | Potency [2] | Potency [3] | Potency [5] | Potency [6] | Potency [8] | Potency [14] | Potency [10] | Potency [12]
active: Potency [15] 24.8 µM | Potency [1] 44.1 µM | Potency [17] 49.5 µM | Potency [9] 24.8 µM

CC(=O)c1cc2c(cc1C)C(C)(C)C(C)CC2(C)C (configuration not stated)
inactive: max response [1] -12.1% | Potency [16] | Potency [5] | Potency [6] | Potency [14] | Potency [11]
active: Potency [19] 19.5 µM | Potency [2] 38.9 µM | Potency [3] 38.9 µM | Potency [4] 38.9 µM | Potency [17] 19.5 µM | Potency [7] 38.9 µM | Potency [10] 19.5 µM

CCCCCCCCCCOC(=O)c1ccccc1C(=O)OCCCCCCCCCC
inactive: Potency [15] | max response [1] 0.334% | Potency [19] | Potency [2] | Potency [16] | Potency [3] | Potency [4] | Potency [5] | Potency [17] | Potency [6] | Potency [7] | Potency [8] | Potency [14] | Potency [9] | Potency [10] | Potency [11] | Potency [12]

CN1C(=O)C(O)N=C(c2ccccc2)c2cc(Cl)ccc21 (configuration not stated)
inactive: Potency [15] | Potency [13] | Potency [19] | Potency [2] | Potency [16] | Potency [3] | Potency [4] | Potency [5] | Potency [17] | Potency [6] | Potency [7] | Potency [8] | Potency [14] | Potency [18] | Potency [10] | Potency [11] | Potency [12]

CN(C)c1ccc(N(C)C)cc1
inactive: Potency [15] | Potency [13] | Potency [19] | Potency [2] | Potency [16] | Potency [3] | Potency [4] | Potency [5] | Potency [17] | Potency [6] | Potency [7] | Potency [14] | Potency [10] | Potency [11]

O=[N+]([O-])C(Br)(CO)CO
inactive: Potency [19] | Potency [5] | Potency [17] | Potency [6] | Potency [8] | Potency [18] | Potency [10] | Potency [11]

CC(C)=CCOc1c2occc2cc2ccc(=O)oc12
inactive: Potency [15] | max response [1] -18% | Potency [19] | Potency [2] | Potency [3] | Potency [4] | Potency [5] | Potency [17] | Potency [6] | Potency [7] | Potency [8] | Potency [9] | Potency [18] | Potency [10] | Potency [11] | Potency [12]

CCOP(=O)(OCC)O/C(=C/Cl)c1ccc(Cl)cc1Cl
inactive: Potency [13] | Potency [19] | Potency [2] | Potency [16] | Potency [3] | Potency [4] | Potency [5] | Potency [17] | Potency [6] | Potency [7] | Potency [14] | Potency [10] | Potency [11] | Potency [12]
active: Potency [1] 19.5 µM | Potency [9] 24.5 µM

C=CC[C@]1(O)CC[C@H]2[C@@H]3CCC4=CC(=O)CCC4=C3C=C[C@@]21C
active: Potency [15] 19 µM | Potency [1] 19 µM | Potency [9] 19 µM
inactive: Potency [19] | Potency [2] | Potency [3] | Potency [4] | Potency [5] | Potency [6] | Potency [7] | Potency [8] | Potency [10] | Potency [12]

O=S(=O)(O)C(F)(F)C(F)(F)C(F)(F)C(F)(F)F
inactive: Potency [13] | Potency [19] | Potency [16] | Potency [3] | Potency [4] | Potency [17] | Potency [7] | Potency [8] | Potency [14] | Potency [10] | Potency [11] | Potency [12]
